# Test results taken from PubChem BioAssay AID2315 (National Center for Advancing Translational Sciences (NCATS), 2010).
# In all, about 290,000 compounds went through this assay and about 27,000 (9.3%) were called active. The sample holds actives, similar compounds and a random draw of the others, so the mix is not that of the screen. Unmarked numbers belong to inactive results. Cut-off read from the data, not from the text of the source: active = inhibition mostly above about 28% (no sharp cut-off); inactive = mostly below about 43%.
# Assay: A qHTS for Small Molecule Inhibitors of Shiga Toxin; note: 0% is about no effect
# Settings: Vero cells, Shiga toxin protein synthesis inhibition reporter; at 38.7 µM, hits give high values
row,SMILES,inhibition
1,Cc1occc1C(=O)NC1CCCN(Cc2ccc(CC(C)C)cc2)C1 (stereo unspecified),-8.21%
2,CN1C(=O)C2(OCCCO2)c2cc(Cl)ccc21,-14.7%
3,COc1ccc([N+](=O)[O-])cc1NCC(=O)c1ccc(C)cc1,17.1%
4,Cc1cccc(-n2ncc(Cl)c(Cl)c2=O)c1,-17.2%
5,COc1ccc(OC)c(NC(=O)C2CCCN2S(=O)(=O)c2cccc3nsnc23)c1 (stereo unspecified),-4.24%
6,CC(=C1C(=O)c2ccccc2C1=O)N1CCN(c2ccccn2)CC1,2.68%
7,N#Cc1ccc(CSc2nnc3ccccn23)cc1,-7.41%
8,COc1cccc2c(N/N=C/c3ccco3)cc(C)nc12,63.5%
9,COc1ccc(-c2n[nH]c3c2CN(C(=O)c2ccc(F)cc2)CC3)cc1,-7.56%
10,Cc1ccc(S(=O)(=O)N2CC(C)N(S(C)(=O)=O)C2)cc1 (stereo unspecified),-4.24%
11,COc1ccc(CN2CCN(C(=O)CCC(=O)Nc3nnc(C(C)C)s3)CC2)cc1F,-3.9%
12,O=C(N/N=C/c1ccoc1)c1ccc(Cl)cc1Cl,68.7% (active)
13,Cc1ccc2c(c1)c1ncn(Cc3ccc(F)cc3)c(=O)c1n2C,-13.4%
14,Oc1ccc(Cl)cc1C1C=C(c2ccc3c(c2)OCO3)NC(c2ccc(F)c(Br)c2)N1 (stereo unspecified),93.1% (active)
15,O=C(C[n+]1cc(Br)cc2ccccc21)c1ccc(F)cc1,-6.12%
16,C=CCN(c1ccc(C(=O)Nc2cc(C)cc(C)c2)cc1)S(C)(=O)=O,1.49%
17,COc1ccc(-n2c(=O)[nH]c3cc(C(=O)NCCc4ccc(OC)c(OC)c4)ccc3c2=O)c(OC)c1,3.16%
18,CCC(NC(=O)c1cc(COc2ccc(F)c(F)c2)on1)c1ccncc1 (stereo unspecified),52.5% (active)
19,Cc1ccc(S(=O)(=O)N(CC(O)CN2CCCCC2)c2cccc([N+](=O)[O-])c2)cc1 (stereo unspecified),-3.58%
20,Cc1ccc(C(=O)COC(=O)CCN2C(=O)C3C4CCC(C4)C3C2=O)cc1C (stereo unspecified),34.8%
21,CCSc1nsc(NC(=O)Nc2cccc(C(C)=O)c2)n1,41.5% (active)
22,O=C(COC(=O)c1ccccn1)Nc1cccc2ccccc12,-15.8%
23,COc1ccc(COC(=O)c2ccc(Cl)c(S(=O)(=O)N3CCOCC3)c2)cc1F,-8.8%
24,COc1cc2c(cc1OC)C(C)N(S(=O)(=O)c1cnc(Cl)c(Cl)c1)CC2 (stereo unspecified),-3.13%

row,SMILES,inhibition
1,O=C(c1ccc2nc(N3CCOCC3)sc2c1)N1CCN(c2ccc(Cl)cc2)CC1,-6.87%
2,O=C(c1cc(COc2ccc(F)cc2F)on1)N1CCOCC1,81.3% (active)
3,c1ccc(CSc2nnc(-c3ccco3)c(-c3ccco3)n2)cc1,-7.92%
4,COc1ccc(/C=C2\SC(=N)N(c3ccc(F)cc3)C2=O)cc1,-5.41%
5,CN(C)CCN(C(=O)C1=COCCO1)c1nc2ccc(Cl)cc2s1,128% (active)
6,Cc1cc2nc(C)n(CCCNC(=O)Nc3ccccc3)c2cc1C,9%
7,Cn1cnnc1SCc1nnc(-c2ccccc2Br)o1,58.3% (active)
8,CCN(CC)S(=O)(=O)c1ccc(N2CCOCC2)c(NC(=O)C2COc3ccccc3O2)c1 (stereo unspecified),4.87%
9,CCc1nc(SCC(=O)NNC(=O)c2ccc(C)cc2)c2ccccc2n1,-1.93%
10,COc1ccccc1NC(=O)/C=C/C(=O)O,-5.02%
11,CCOC(=O)c1cc2cc3ccccc3cc2oc1=O,43.1% (active)
12,Cc1nc(C)c(-c2nnc(-c3cccc(S(=O)(=O)N(C)C)c3)o2)cc1C(=O)NN,3.74%
13,CC1CCN(C(=O)c2ccccc2NC(=O)Cc2ccccc2)CC1,13.5%
14,COc1ccc(NC(=O)C2CCC(CNS(=O)(=O)c3csc(C(N)=O)c3)CC2)cc1OC (stereo unspecified),-12.8%
15,COc1ccc(O)c(/C=N/N=C/c2cccc([N+](=O)[O-])c2)c1,1.13%
16,Oc1ccc2nc(Cc3ccccc3)[nH]c2c1,54.8%
17,CCSCc1nc(N)nc(NCCc2ccccc2)n1,15.6%
18,Cc1ccc(C)c(S(=O)(=O)Nc2cc(C)on2)c1,-4.53%
19,Cc1cc(C)c2nc(SCCC#N)nc(C)c2c1,27.9%
20,CCCCCc1ccc(-c2cn(Cc3ccc4ccccc4c3)nn2)cc1,-7.01%
21,CC(C)(C)c1ccc(OC2=CS(=O)(=O)c3ccccc32)cc1,135% (active)
22,O=C(CSCc1ccccc1)Nc1ccccc1,50.8% (active)
23,Cc1ccsc1/C=N/Nc1ccc(Cl)nn1,17.1%
24,COc1cccc(NC(=S)NCc2ccccn2)c1,60.7% (active)

row,SMILES,inhibition
1,O=C(Nn1c(-c2ccccc2)nc2ccccc2c1=O)c1ccc([N+](=O)[O-])cc1,-8.82%
2,COc1ccc(COCC(O)CN2CCC(C(N)=O)CC2)cc1 (stereo unspecified),18.1%
3,O=C(Nc1nnc(C2CC2)s1)c1cc(Cl)sc1Cl,48% (active)
4,Cc1ccc(Cn2c(=N)c(S(=O)(=O)c3ccc(C)cc3)cc3c(=O)n4ccccc4nc32)cc1,-2.01%
5,CCn1c(SCC(=O)c2ccc3ccccc3c2)nnc1-c1cccs1,-3.35%
6,CC(C)[C@@H](NC(=O)OC(C)(C)C)C(=O)NCC1CCC(C(=O)N[C@@H](Cc2ccccc2)C(=O)O)CC1 (stereo partly specified),2.35%
7,CC(CN1CCC(n2nccc2NC(=O)C2CCCC2)CC1)c1ccccc1 (stereo unspecified),-13%
8,CN(C(=O)CCN1C(=O)/C(=C/c2ccccc2F)SC1=S)C1CCS(=O)(=O)C1 (stereo unspecified),-3.82%
9,O=C(NCCC1=CCCCC1)c1ccc(Cl)c([N+](=O)[O-])c1,78.7% (active)
10,CCOC(=O)CNc1nc(Cl)nc(Nc2ccccc2)n1,65.7% (active)
11,CC(=O)Nc1ccccc1OC(C)C(=O)N1CCC(C)CC1 (stereo unspecified),-7.84%
12,CCCCn1c(N)c(N(CCOC)C(=O)c2oc3ccc(OC)cc3c2C)c(=O)[nH]c1=O,-5%
13,CCC(=O)Nc1ccc(-c2ccc(N3CCCCC3)nn2)cc1,63.9% (active)
14,COc1ccc(S(=O)(=O)Nc2c(C)n(C)n(-c3ccccc3)c2=O)cc1,1.34%
15,CN1CCN(CC(=O)Nc2sc3c(c2C#N)CCC(C(C)(C)C)C3)CC1 (stereo unspecified),-10.4%
16,CCN(CC)c1ccc(C(=O)Nn2c(C)nc3ccccc3c2=O)cc1,1.76%
17,C/C(CC(=O)N1CCN(C=O)CC1)=N\NC(=O)c1ccc(Br)cc1,36.4%
18,Cc1noc(C)c1C(=O)N1CCOCC1,-7.37%
19,COc1ccc(N2CCN(S(=O)(=O)c3cc(Br)cnc3N)CC2)cc1,-7.11%
20,COc1ccc(NC2CCCN(C(=O)c3ccncc3)C2)cc1 (stereo unspecified),-17.1%
21,COc1ccc(NC(=O)C(C)SCc2ccccc2)cc1 (stereo unspecified),40.5%
22,CC(C)C(=O)Nc1c(C(=O)c2ccc(F)cc2)oc2ccccc12,-3.91%
23,Cc1ccc(S(=O)(=O)NCC(=O)Nc2ccc3c(c2)OCCO3)cc1,-18.4%
24,COc1cc(/C=N/Nc2nn3cnnc3c3ccccc23)cc(OC)c1OC,18.6%

row,SMILES,inhibition
1,CC(=O)c1cccc(NC(=O)C2CCN(C(=O)c3ccccc3Cl)CC2)c1,-18.7%
2,COC(=O)c1c(-c2ccc(C)cc2)csc1N,-0.659%
3,COc1ccccc1-n1cnc2cc(C(=O)NCC3CCCO3)ccc21 (stereo unspecified),-4.06%
4,CCCCN1Cc2c(nc3cc(-c4ccccc4)[nH]n3c2=O)C1=O,2.49%
5,O=C(CCCN1CCc2[nH]c3ccc(F)cc3c2C1)c1ccc(F)cc1,-5.56%
6,O=C(CSc1ncccn1)NCCc1ccccc1,1.16%
7,CCC(=O)OCCNc1nc(-c2ccccc2)nc2ccccc12,-14.7%
8,NS(=O)(=O)c1ccc(N=Nc2c(O)[nH]c3ccc(Br)cc23)cc1,58.5%
9,O=C(CN1CCN(C(=O)C2CCCO2)CC1)Nc1c(Cl)cccc1Cl (stereo unspecified),-6.84%
10,CC(=O)c1cc(-c2ccccc2)n(CCC(=O)NC2CCCCCC2)c1C,10.9%
11,CCOC(=O)c1sc(NC(=O)CSc2nc(O)c(Cc3ccccc3)c(=O)[nH]2)nc1C,107%
12,O=C(NCCNc1ccccc1[N+](=O)[O-])c1ccccc1F,61.5% (active)
13,CCC1C(=O)c2ccccc2N(C)C1=O (stereo unspecified),-0.747%
14,COc1ccccc1C(=O)NC(=S)NC12CC3CC(CC(C3)C1)C2,-21.8%
15,CCC(=O)N1c2ccc(S(=O)(=O)NCc3ccco3)cc2CC1C (stereo unspecified),12.8%
16,CC1=C/C(=N\OS(=O)(=O)c2ccccc2)C=CC1=O,67.3% (active)
17,O=C(Nc1ccc(-n2cccn2)cc1)C1CCN(Cc2ccsc2)CC1,-3%
18,CCN1CCN(c2sc(S(C)(=O)=O)nc2S(=O)(=O)c2ccc(Cl)cc2)CC1,-2.05%
19,O=C(Nc1cccc(Cl)c1)Nc1nnc(-c2ccccc2)o1,-12.3%
20,O=C(c1ccc[nH]c1=S)N1CCN(S(=O)(=O)c2ccc(Br)cc2Cl)CC1,-6.76%
21,CCNc1nc(-c2cc3ccccc3o2)cs1,83.5% (active)
22,CC1CN(C(=O)CCC(=O)NCc2cccnc2)c2ccccc2O1 (stereo unspecified),-5.3%
23,O=S(=O)(NCC1CC1)c1ccc(F)c(Cl)c1,1.18%
24,COc1ccc(OC)c(C(=O)c2coc3ccc(OC)cc23)c1,-7.11%
